# Experimental data: PubChem BioAssay (Tox21)
# Records with an inconclusive call do not appear. Values without a mark were called inactive. Calls of active or inactive are those of the source. The call rests on the fitted dose curve.
# Test: p53 small molecule agonists, cell-based qHTS assay with human liver microsomes (AID 1963577);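 further: p53 response element beta-lactamase reporter cells with liver microsomes plus NADPH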
# Conditions: HCT-116 p53RE-bla with human liver microsomes, ratio, 16 h; series mostly up to 66 µM; activation: at the top concentration
# Description: National Center for Advancing Translational Sciences [NCATS]
# Division of Preclinical Innovation [DPI]
# U.S. Environmental Protection Agency [EPA]
# National Institutes of Environmental Health Sciences [NIEHS]
# National Toxicology Program [NTP]
# U.S. Food and Drug Administration [FDA]
# p53, a tumor suppressor protein, is activated following cellular insult, including DNA damage and other cellular stresses. The activation of p53 regulates cell fate by inducing DNA repair, cell cycle arrest, apoptosis, or cellular senescence. The activation of p53, therefore, is a good indicator of DNA damage and other cellular stresses. […] The activation of the reporter gene under culture conditions can be detected by fluorescence intensity.
# Tox21 Assay Protocol Summary:
# The p53RE-bla cells were dispensed at 4,000cells/3ul/well in 1536-well black-clear bottom plates. After the assay plates were incubated at 37 C, 5% CO2 incubator for 5 hours, 23 nL of compounds dissolved in DMSO, positive controls or DMSO only was transferred to the assay plate. Following compound addition, 3 uL of human liver microsomes (XenoTech, Kansas City, KS) at final concentration of 0.5 mg/mL and 1uL of Beta-Nicotinamide adenine dinucleotide 2-phosphate (NADPH) at final concentration of 0.5 mg/mL were transferred to the assay plate. The plates were incubated at 37 C for 16 hours. 1 uL of LiveBLAzer detection mixture was added to each well and the plates were incubated at room temperature in the dark for 2 h.
# On the % scale 0 is the no-effect control and ±100 the full control effect.
SMILES,activation,Potency
N/C(=N\N=C\c1ccc(Cl)cc1)N/N=C/c1ccc(Cl)cc1,-7.33% [at 30.3 µM],–
COc1cccc2c1C(=O)c1c(O)c3c(c(O)c1C2=O)C[C@@](O)(C(=O)CO)C[C@@H]3O[C@H]1C[C@H](N)[C@H](O[C@@H]2CCCCO2)[C@H](C)O1,3.5% [at 30.3 µM],–
Nc1ccc([N+](=O)[O-])cc1O,-1.27%,–
CN(C)CC/C=C1\c2ccccc2COc2ccccc21,-10% [at 30.3 µM],–
c1cc(OCC2CO2)cc(OCC2CO2)c1 (stereo not given),-4.42%,–
COc1ccc(OC(F)(F)F)cc1CN[C@H]1CCCN[C@H]1c1ccccc1,-17.4%,–
CC(C)=CC(C)(C)C,0.109%,–
c1ccc2c(c1)ccc1c3ccccc3ccc21,2.05% [at 30.3 µM],–
O=C(c1ccccc1)c1ccc(O)cc1O,–,inactive
CO[C@@H]1[C@@H](OC)[C@H](C)[C@@](O)(CC(=O)O)O[C@H]1[C@H](C)[C@H]1O[C@@]2(CC[C@@](C)([C@H]3CC[C@@](C)([C@@H]4O[C@@H]([C@H]5O[C@](C)(O)[C@H](C)C[C@@H]5C)C[C@@H]4OC4C[C@H](OC)[C@@H](OC)[C@H](C)O4)O3)O2)C[C@H](O)[C@H]1C (stereo not given in full),-1.75% [at 30.3 µM],–
Nc1ccn([C@H]2CS[C@@H](CO)O2)c(=O)n1,-4.91%,–
CC(C)CCCC(C)CC=O (stereo not given),1.76%,–
Cc1ccc(Cl)cc1N,-1.01%,–
O=Cc1ccc(O)c(O)c1O,-10% [at 30.3 µM],–
C=C[Si]1(C)O[Si](C)(C=C)O[Si](C)(C=C)O[Si](C)(C=C)O1 (stereo not given),-11.4%,–
CC(C)C1=CC2=CC[C@@H]3[C@](C)(CCC[C@@]3(C)C(=O)O)[C@H]2CC1,-6.49%,–
C[C@@H](CN(C)C)CN1c2ccccc2Sc2ccccc21,-4.54% [at 30.3 µM],–
NC(=O)c1ccccc1C(N)=O,4.57%,–
O=C(Nc1ccc2c(c1)Cc1ccccc1-2)C(F)(F)F,-3.3%,–
CCCCCCCCCCCCCOS(=O)(=O)O,-9.22%,–

SMILES,activation,Potency
C/C(CC(C)C)=N\O,-0.698%,–
CC/C=C\CCCCCO,0.492%,–
C[C@H]1[C@H](NC(=O)/C(=N/OC(C)(C)C(=O)O)c2csc(N)n2)C(=O)N1S(=O)(=O)O (stereo in doubt),-0.0782% [at 30.3 µM],–
CCN1CCOCC1,1.55%,–
C=Cc1ccc(O)c(OC)c1,-14.3%,–
O=C(O)c1cc(C(=O)O)cc(C(=O)O)c1,0.923%,–
CC(C)C=O,0.677%,–
CCOC(=O)CC(O)(CC(=O)OCC)C(=O)OCC,-0.969%,–
CNCC[C@@H](Oc1ccccc1C)c1ccccc1,-0.5% [at 30.3 µM],–
CC(=O)OCC(C)OC(C)=O (stereo not given),-10.5%,–
O=C1CCCCCCCCCCCCCCO1,0.957%,–
CCN(CC)c1ccc(C(=C2C=CC(=[N+](CC)CC)C=C2)c2cc(S(=O)(=O)O)ccc2S(=O)(=O)[O-])cc1,-0.438% [at 30.3 µM],–
Oc1cccc(-c2c3nc(c(-c4cccc(O)c4)c4ccc([nH]4)c(-c4cccc(O)c4)c4nc(c(-c5cccc(O)c5)c5ccc2[nH]5)CC4)C=C3)c1,-10.5% [at 30.3 µM],–
CCCC(=O)OC[C@@H](OC(=O)CCC)[C@@H](OC(=O)CCC)[C@H](Cn1c2nc(=O)[nH]c(=O)c-2nc2cc(C)c(C)cc21)OC(=O)CCC,-5.54% [at 30.3 µM],–
CCCCN1C(=O)[C@@H]([C@H](O)C2CCCCC2)NC(=O)C12CCN(Cc1ccc(Oc3ccc(C(=O)O)cc3)cc1)CC2,-12.1%,–
CC(=O)c1ccc2c(c1)N(CCCN1CCC(CCO)CC1)c1ccccc1S2,-14.1% [at 30.3 µM],–
Brc1cc2ccccc2c2ccccc12,-8.41%,–
CCC(C)(C)c1cc(O)c(C(C)(C)CC)cc1O,2.1%,–
CC(C)C[C@H](NC(=O)CNC(=O)[C@H](Cc1ccc(O)cc1)NC(=O)[C@H](CO)NC(=O)[C@H](Cc1c[nH]c2ccccc12)NC(=O)[C@H](Cc1cnc[nH]1)NC(=O)[C@@H]1CCC(=O)N1)C(=O)N[C@@H](CCCN=C(N)N)C(=O)N1CCC[C@H]1C(=O)NCC(N)=O (stereo in doubt),-1.2% [at 30.3 µM],–
CC(C)OC(=O)OCOP(=O)(CO[C@H](C)Cn1cnc2c(N)ncnc21)OCOC(=O)OC(C)C,1.04% [at 30.3 µM],–
